In PubChem BioAssay (NCI):
The panel holds about 83,000 compounds, 20% with a hit somewhere; the sample as a whole holds those more often.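 For each line, cells grew in 96-well plates with the test compound present at a single concentration for 48 hours.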 Calls of active or inactive are those of the source. How the source made its calls: active means growth percent below 10; inactive means the rest.

tested on: HOP-62 NSCLC; assay: NCI-60 one-dose screen, 48 h (100 = growth as untreated, 0 = no growth, -100 = all killed); conditions: 10 µM unless noted

Structure (SMILES) | growth
COc1ccc2c(c1)C(=Nc1cc(OC)c(OC)c(OC)c1)C(=O)N2 | 36.1% (inactive)
CC(=O)N1N=C(c2ccc(Cl)cc2)CC1c1c(C)nn(-c2ccccc2)c1N(C)Cc1ccccc1 (stereo not drawn) | 74.3% (inactive)
C=C1CCC2C(C)(COC(=O)CC)C(OC(=O)CC)CCC2(C)C1C/C=C1/C(=O)OCC1OC(=O)CC (stereo not drawn) | -17.7% (active)
COCCOCCOCCOCCOc1ccc2c(c1)C(=O)c1nc3ncccc3c(=O)n1-2 | -83% (active)
CCCCN1c2nc3ccccc3cc2Sc2cc3ccccc3nc21 | 90.7% (inactive)
Nc1ccn(C2O[C@H](CO)[C@@H](O)[C@@H]2O)c(=O)n1 (stereo partly drawn) | 26.7% (inactive)
COc1ccc(C(=O)/C=C/c2ccc(C)cc2)cc1OC | 79% (inactive)
Cc1cc(=O)[nH]c(/C(=N/Nc2ccccc2)C(=O)c2ccc(Cl)cc2)n1 | 104% (inactive)
Cc1ccc2nc3c(n2c1)C(=O)C(=O)c1ccccc1-3 | -74.9% (active)
O=c1[nH]c(N2CCC(Cc3ccccc3)CC2)nc2sc3c(c12)CCCC3 | 94.5% (inactive)
CSc1nc(-c2ccc(O)cc2O)c2c(=O)[nH]c(Nc3ccc(S(=O)(=O)Nc4nc(C)cc(C)n4)cc3)nc2n1 | 89.6% (inactive)
Oc1ccccc1/C=N/N1CCCCCC1 | 109% (inactive)
Cc1ccc(/C=C(/C#N)n2nnc3ncccc32)cc1 | 20.5% (inactive)
CN1CCN(c2nc3scc(-c4ccccc4)c3c(=O)[nH]2)CC1 | 103% (inactive)
Nc1ccccc1C#Cc1ccccc1C#Cc1ccc(OCCCCCCOc2ccc(C#Cc3ccccc3C#Cc3ccccc3N)cc2)cc1 | 93.9% (inactive)
CCOC(=O)Nc1cc(-c2ccc(C)c(NS(C)(=O)=O)c2)nn2c(C)nnc12 | 14.1% (inactive)
O=C1OC2(c3ccccc31)c1ccccc1-c1ccccc12 | 93.8% (inactive)
COP(=O)(OC)C(c1ccccc1)(c1ccccc1)c1ccccc1 | 93.8% (inactive)
CCOc1cc(/C=C/C(=O)CC(=O)/C=C/c2ccc(OC(=O)CNc3nc4ccc(OC)cc4s3)c(OCC)c2)ccc1OC(=O)CNc1nc2ccc(OC)cc2s1 | 63.9% (inactive)
Cc1cn(C(C=O)OC(C=O)CO)c(=O)[nH]c1=O (stereo not drawn) | 102% (inactive)

Structure (SMILES) | growth
Oc1c(Cl)cc(Oc2cc(Cl)c(O)c(CN3CCOCC3)c2)cc1CN1CCOCC1 | 81.2% (inactive)
Nc1nc(Nc2ccccc2SSc2ccccc2Nc2nc(N)nc(-c3ccc(I)cc3)n2)nc(-c2ccc(I)cc2)n1 | 26.1% (inactive)
CNc1nc(NC2CCCC2)nc(Sc2ccc(OC)cc2)n1 | 53.4% [100 µM] (inactive)
Cn1cc(NC(=O)Nc2cc(C(=O)O)n(C)c2)cc1C(=O)O | 94.3% (inactive)
CCOC(=O)CCC(=O)O[C@H]1[C@H](O[C@@H]2[C@@H](C)[C@H](O[C@H]3C[C@@](C)(OC)[C@@H](O)[C@H](C)O3)[C@@H](C)C(=O)O[C@H](CC)[C@@](C)(O)[C@H](O)[C@@H](C)C(=O)[C@H](C)C[C@@]2(C)O)O[C@H](C)C[C@@H]1N(C)C | 94.6% (inactive)
O=C(NC1CCCCC1)c1ccc(Nc2ncnc3c2cnn3-c2ccccc2)cc1 | -66.5% (active)
Cc1sc2nc(NCCc3cccs3)[nH]c(=O)c2c1C | 68.4% (inactive)
CCCc1n(Cc2ccc3ccccc3c2)cc[n+]1Cc1ccc2ccccc2c1 | 5.82% (active)
O=C1/C(=C/c2ccccc2O)C(=S)SN1Cc1ccco1 | 92.7% (inactive)
COc1cccc(/C=N\NC(=O)c2ccncc2)c1O | 50.8% (inactive)
COc1ccc(C(=O)COc2ccc(/C=C3\Oc4ccc5ccccc5c4C3=O)cc2)cc1 | 104% (inactive)
CN1CCN(CCCOc2ccc3ncnc(Nc4ccc(OCc5cccc(F)c5)c(Cl)c4)c3c2)CC1 | 19.7% (inactive)
N/C(=N\c1nc2ccccc2s1)NC(=O)Nc1ccccc1Cl | 28.6% (inactive)
O=C1/C(=C/c2cccc(Cl)c2)CCc2ccccc21 | 105% (inactive)
NC(=O)NS(=O)(=O)c1ccc(N2N=C(C(F)(F)F)CC2c2cc(C(F)(F)F)cc(C(F)(F)F)c2)cc1 (stereo not drawn) | 103% (inactive)
COc1ccc(N2CCN(CC(=O)N3CCN(c4nnc(-c5ccccc5)c(-c5ccccc5)n4)CC3)CC2)cc1 | 64.7% (inactive)
O=C(Nc1ccccc1OC(=O)c1ccccc1)c1ccccc1 | 85.2% (inactive)
Oc1c(N=Nc2nn[nH]n2)ccc2ccccc12 | 85.4% (inactive)
N#Cc1ncc(-c2ccc(C(F)(F)F)cc2)c(NC2CCCCCC2)n1 | 43.9% (inactive)

tested on: NCI-H460 lung; assay: as above; conditions: 10 µM unless noted

Structure (SMILES) | growth
COc1ccc2c(c1)C(=Nc1cc(OC)c(OC)c(OC)c1)C(=O)N2 | 116% (inactive)
CC(=O)N1N=C(c2ccc(Cl)cc2)CC1c1c(C)nn(-c2ccccc2)c1N(C)Cc1ccccc1 (stereo not drawn) | 79% (inactive)
C=C1CCC2C(C)(COC(=O)CC)C(OC(=O)CC)CCC2(C)C1C/C=C1/C(=O)OCC1OC(=O)CC (stereo not drawn) | 79.6% (inactive)
COCCOCCOCCOCCOc1ccc2c(c1)C(=O)c1nc3ncccc3c(=O)n1-2 | -61.2% (active)
CCCCN1c2nc3ccccc3cc2Sc2cc3ccccc3nc21 | 99% (inactive)
Nc1ccn(C2O[C@H](CO)[C@@H](O)[C@@H]2O)c(=O)n1 (stereo partly drawn) | 6.43% (active)
COc1ccc(C(=O)/C=C/c2ccc(C)cc2)cc1OC | 80.9% (inactive)
Cc1cc(=O)[nH]c(/C(=N/Nc2ccccc2)C(=O)c2ccc(Cl)cc2)n1 | 109% (inactive)
Cc1ccc2nc3c(n2c1)C(=O)C(=O)c1ccccc1-3 | -71.1% (active)
O=c1[nH]c(N2CCC(Cc3ccccc3)CC2)nc2sc3c(c12)CCCC3 | 102% (inactive)
CSc1nc(-c2ccc(O)cc2O)c2c(=O)[nH]c(Nc3ccc(S(=O)(=O)Nc4nc(C)cc(C)n4)cc3)nc2n1 | 111% (inactive)
Oc1ccccc1/C=N/N1CCCCCC1 | 127% (inactive)
Cc1ccc(/C=C(/C#N)n2nnc3ncccc32)cc1 | -14% (active)
CN1CCN(c2nc3scc(-c4ccccc4)c3c(=O)[nH]2)CC1 | 108% (inactive)
Nc1ccccc1C#Cc1ccccc1C#Cc1ccc(OCCCCCCOc2ccc(C#Cc3ccccc3C#Cc3ccccc3N)cc2)cc1 | 114% (inactive)
CCOC(=O)Nc1cc(-c2ccc(C)c(NS(C)(=O)=O)c2)nn2c(C)nnc12 | 28.5% (inactive)
O=C1OC2(c3ccccc31)c1ccccc1-c1ccccc12 | 106% (inactive)
COP(=O)(OC)C(c1ccccc1)(c1ccccc1)c1ccccc1 | 108% (inactive)
CCOc1cc(/C=C/C(=O)CC(=O)/C=C/c2ccc(OC(=O)CNc3nc4ccc(OC)cc4s3)c(OCC)c2)ccc1OC(=O)CNc1nc2ccc(OC)cc2s1 | 57.5% (inactive)
Cc1cn(C(C=O)OC(C=O)CO)c(=O)[nH]c1=O (stereo not drawn) | 105% (inactive)

Structure (SMILES) | growth
Oc1c(Cl)cc(Oc2cc(Cl)c(O)c(CN3CCOCC3)c2)cc1CN1CCOCC1 | 93.4% (inactive)
Nc1nc(Nc2ccccc2SSc2ccccc2Nc2nc(N)nc(-c3ccc(I)cc3)n2)nc(-c2ccc(I)cc2)n1 | 54.8% (inactive)
CNc1nc(NC2CCCC2)nc(Sc2ccc(OC)cc2)n1 | 10.2% [100 µM] (inactive)
Cn1cc(NC(=O)Nc2cc(C(=O)O)n(C)c2)cc1C(=O)O | 120% (inactive)
CCOC(=O)CCC(=O)O[C@H]1[C@H](O[C@@H]2[C@@H](C)[C@H](O[C@H]3C[C@@](C)(OC)[C@@H](O)[C@H](C)O3)[C@@H](C)C(=O)O[C@H](CC)[C@@](C)(O)[C@H](O)[C@@H](C)C(=O)[C@H](C)C[C@@]2(C)O)O[C@H](C)C[C@@H]1N(C)C | 119% (inactive)
O=C(NC1CCCCC1)c1ccc(Nc2ncnc3c2cnn3-c2ccccc2)cc1 | 42.2% (inactive)
Cc1sc2nc(NCCc3cccs3)[nH]c(=O)c2c1C | 95.7% (inactive)
CCCc1n(Cc2ccc3ccccc3c2)cc[n+]1Cc1ccc2ccccc2c1 | 3.26% (active)
O=C1/C(=C/c2ccccc2O)C(=S)SN1Cc1ccco1 | 106% (inactive)
COc1cccc(/C=N\NC(=O)c2ccncc2)c1O | 15.9% (inactive)
COc1ccc(C(=O)COc2ccc(/C=C3\Oc4ccc5ccccc5c4C3=O)cc2)cc1 | 110% (inactive)
CN1CCN(CCCOc2ccc3ncnc(Nc4ccc(OCc5cccc(F)c5)c(Cl)c4)c3c2)CC1 | -68.9% (active)
N/C(=N\c1nc2ccccc2s1)NC(=O)Nc1ccccc1Cl | 12.7% (inactive)
O=C1/C(=C/c2cccc(Cl)c2)CCc2ccccc21 | 107% (inactive)
NC(=O)NS(=O)(=O)c1ccc(N2N=C(C(F)(F)F)CC2c2cc(C(F)(F)F)cc(C(F)(F)F)c2)cc1 (stereo not drawn) | 81.3% (inactive)
COc1ccc(N2CCN(CC(=O)N3CCN(c4nnc(-c5ccccc5)c(-c5ccccc5)n4)CC3)CC2)cc1 | 42.5% (inactive)
O=C(Nc1ccccc1OC(=O)c1ccccc1)c1ccccc1 | 98.1% (inactive)
Oc1c(N=Nc2nn[nH]n2)ccc2ccccc12 | 73% (inactive)
N#Cc1ncc(-c2ccc(C(F)(F)F)cc2)c(NC2CCCCCC2)n1 | 29.8% (inactive)
